Most compounds without a hit are left out; they make up all but 9% or so of the library.
ALDH1A1 inh: blocks purified human ALDH1A1 activity; Purified ALDH1A1, NADH fluorescence, propionaldehyde substrate; P00352; actives 7.3% (n = 220,000); Potency, µM (titrated, usually from 75.3 µM), for inactives: top-dose activity, negative = inhibition, most hits filed as inhibitors; AID 1030;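 further: potency means the concentration at half of the fitted maximal effect; plate controls were no enzyme wells and a reference inhibitor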
IMPase inh: membrane-permeable compound that blocks inositol monophosphatase; CHO-M1 cells, IP1 accumulation, HTRF TR-FRET ratio; inhibition (IP1 accumulation), % at 46.1 µM; 120,000 tested, under 10 active; AID 901; active means well fitted curve in the direction sought with a large enough effect in the signal ratio, not every such curve was filed as active; inconclusive means small, poorly fitted or top-dose-only effect, or a change in a side signal; inactive means no such curve, though single readings can be large or run the other way; the % refers to the signal ratio;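 further: cells stimulated with carbachol in lithium chloride buffer; plate controls were DMSO basal wells for no effect and reference inhibitor wells for full effect; higher means more IMPase inhibition seen as more IP1 and lower FRET ratio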
Target sequence (P97697 whole entry, looked up): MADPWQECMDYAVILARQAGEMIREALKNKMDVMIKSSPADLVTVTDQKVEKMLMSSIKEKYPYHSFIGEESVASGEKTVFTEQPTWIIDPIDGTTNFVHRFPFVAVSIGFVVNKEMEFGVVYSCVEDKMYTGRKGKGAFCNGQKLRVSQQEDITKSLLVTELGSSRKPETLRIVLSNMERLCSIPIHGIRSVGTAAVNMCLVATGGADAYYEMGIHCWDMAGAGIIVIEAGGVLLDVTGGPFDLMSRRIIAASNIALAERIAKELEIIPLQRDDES
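In this qHTS, compounds (final up to 46 uM) act on CHO-M1 cells that are then activated through the M1 receptor with carbachol, in pH 7.4 buffer containing 50 mM LiCl, for 30 min. IP1 accumulation is quantified by the IP-One immunoassay.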
HPGD inh: inhibitors of human 15-hydroxyprostaglandin dehydrogenase (HPGD); purified HPGD, NADH fluorescence kinetic, PGE2 substrate; Potency, µM, for the others: at the highest dose activity change, negative = inhibition, most hits filed as inhibitors; actives 4.3% (n = 150,000); AID 894; further: potency means the concentration at half of the fitted maximal effect
Target sequence (P15428 whole entry, looked up): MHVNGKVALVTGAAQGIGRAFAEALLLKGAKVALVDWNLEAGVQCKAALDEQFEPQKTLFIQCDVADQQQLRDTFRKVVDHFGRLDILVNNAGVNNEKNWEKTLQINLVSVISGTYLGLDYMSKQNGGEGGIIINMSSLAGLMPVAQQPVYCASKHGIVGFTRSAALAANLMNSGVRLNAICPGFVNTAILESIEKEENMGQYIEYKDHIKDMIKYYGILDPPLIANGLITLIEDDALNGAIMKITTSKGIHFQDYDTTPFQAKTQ
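20 nM HPGD preincubated 15 min at room temperature with compound in 50 mM Tris-HCl pH 8, 0.01% Tween 20. Started with 1 mM NAD+ and 30 uM prostaglandin E2; NADH fluorescence (360/450 nm) read 5 times over 30-s intervals, last minus first.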
Starred values were filed as active, the others as inactive; ! = a repeat was not active; [ ] = another dose, or the depositor's remark. Unless noted, the call rests on the fitted dose curve; in most records, active means well fitted inhibition curve with a large enough effect (not every such curve was filed as active); inconclusive means small, poorly fitted or top-dose-only effect, or another doubt; inactive means no such curve, though single readings can be large or run the other way. Unless noted, on the % scale 0 is the no-effect control and ±100 the full control effect.

What do the screens show for `CCN(CC)C(=O)c1ccc(NC(=O)CCn2nc(-c3ccc(C)cc3)c3ccccc3c2=O)cc1`?
IMPase inh: 0

What do the screens show for `NC(=O)CN1C[C@@H](O)CC1=O`?
IMPase inh: 2

Results for O=[N+]([O-])c1cc(F)c(N2CCCCCC2)cc1N1CCNCC1 ?
ALDH1A1 inh: 7.1µM*

What do the screens show for `CCC(C)N1CCN(C(=O)Cc2ccccc2)CC1` (stereo not given)?
ALDH1A1 inh: -7%; IMPase inh: 4; HPGD inh: 3%

Results for NCCc1ccc(S(=O)(=O)O)cc1[N+](=O)[O-] ?
ALDH1A1 inh: 0%[13.5 µM]; HPGD inh: -5%

How did c1ccc(NNc2ccccc2)cc1 do in these assays?
ALDH1A1 inh: 10µM*; HPGD inh: 4%

Results for CC/C=C\C/C=C\C/C=C\C/C=C\C/C=C\CCCC(N)=O ?
ALDH1A1 inh: -7%; HPGD inh: -7%

How did CCOC(=O)C1CCN(/C=C2/C(=O)NC(=O)N(c3ccc(OCC)cc3)C2=O)CC1 do in these assays?
ALDH1A1 inh: -1%; IMPase inh: 1; HPGD inh: -5%

Results for C=C(C)CSc1nnc([C@@H](N)Cc2c[nH]c3ccccc23)o1 ?
ALDH1A1 inh: 16µM*; IMPase inh: -2; HPGD inh: inconclusive

How did COc1cc(C=C2C(=O)NC(=O)NC2=O)ccc1OCc1ccc([N+](=O)[O-])cc1 do in these assays?
ALDH1A1 inh: 15µM*

How did c1cc2c(c(N3CCNCC3)c1)OCCO2 do in these assays?
ALDH1A1 inh: 6%; HPGD inh: -11%

How did CC1=NN(c2ccc(S(=O)(=O)O)cc2C)C(=[OH+])[C@H]1N=Nc1cc(S(=O)(=O)O)ccc1C(=O)O.O.[Cr] do in these assays?
ALDH1A1 inh: inconclusive; HPGD inh: -16%

Results for Brc1cccc(-c2ccccc2)c1 ?
ALDH1A1 inh: 10%; HPGD inh: -2%

What do the screens show for `CC(=O)[C@@H]1CC[C@H]2[C@H]3CC[C@H]4C[C@@H](O)CC[C@]4(C)[C@@H]3CC[C@]12C`?
IMPase inh: 2

What do the screens show for `O=Cc1cn(Cc2cccc([N+](=O)[O-])c2)c2ccccc12`?
ALDH1A1 inh: 4µM*; HPGD inh: -17%

How did COc1cccc(NP(=O)(Oc2ccc(Cl)cc2)Oc2ccc(Cl)cc2)c1 do in these assays?
ALDH1A1 inh: 9%; HPGD inh: -10%

How did CCC(=O)c1cc(F)c(N2CCN(CC)CC2)cc1C do in these assays?
ALDH1A1 inh: 20µM*; IMPase inh: 13; HPGD inh: -8%

How did CCOc1ccc(CC2C(=O)NC(=O)N(c3ccc(CC)cc3)C2=O)cc1 (stereo not given) do in these assays?
ALDH1A1 inh: 22µM*; IMPase inh: inconclusive; HPGD inh: -13%

How did CC(C)C(=O)c1cn(Cc2ccccc2C#N)c2ccccc12 do in these assays?
ALDH1A1 inh: 7%; IMPase inh: 2; HPGD inh: -3%

Results for C=CCN1CCC23c4c5ccc(O)c4OC2/C(=N/N=C2\CCC4(O)C6Cc7ccc(O)c8c7C4(CCN6CC=C)C2O8)CCC3(O)C1C5 (stereo not given) ?
ALDH1A1 inh: -6%

Results for C[Se]C[C@H](N)C(=O)O ?
ALDH1A1 inh: inconclusive; HPGD inh: 4%

What do the screens show for `O=C(O)[C@@H]1[C@H](C(=O)O)[C@]2(Cl)C(Cl)=C(Cl)[C@@]1(Cl)C2(Cl)Cl`?
ALDH1A1 inh: 3.2µM*; HPGD inh: -21%

What do the screens show for `Oc1ccc2c3c1O[C@H]1c4[nH]c5c(c4C[C@@]4(O)[C@@H](C2)N(CC2CC2)CC[C@]314)C[C@]1(O)[C@H]2Cc3ccc(O)c4c3[C@@]1(CCN2CC1CC1)[C@@H]5O4`?
ALDH1A1 inh: -4%; IMPase inh: 3; HPGD inh: -3%

Results for C[C@]12CC[C@@H]3[C@@H](CCC4=CC(=O)CC[C@@H]43)[C@@H]1CC[C@@H]2OC(=O)CCc1ccccc1 ?
ALDH1A1 inh: 2%; HPGD inh: -8%

Results for CCCCC/C=C\C/C=C\C/C=C\CCCCC(=O)NCCO ?
ALDH1A1 inh: -1%; HPGD inh: -3%

How did CN1CN(c2cccc([N+](=O)[O-])c2)CN=C1N[N+](=O)[O-] do in these assays?
ALDH1A1 inh: -12%

How did C[C@@H](Cc1ccc2c(c1)OC(C(=O)O)(C(=O)O)O2)NC[C@H](O)c1cccc(Cl)c1 do in these assays?
IMPase inh: -1

What do the screens show for `CC1C(=O)OC2O[C@]3(C)CC[C@H]4C(C)CCC1[C@]24OO3` (stereo not given in full)?
ALDH1A1 inh: inconclusive; HPGD inh: -5%

Results for COC1=C[C@H]2[C@H]3Cc4ccc(OC)c(O)c4[C@@]2(CCN3C)CC1=O ?
ALDH1A1 inh: 3%; IMPase inh: 3; HPGD inh: -16%

What do the screens show for `CSCC[C@H](NC(=O)[C@H](Cc1ccccc1)NC(=O)CNC(=O)CNC(=O)[C@@H](N)Cc1ccc(O)cc1)C(=O)O`?
ALDH1A1 inh: -1%

Results for COC(=O)[C@@H]1C[C@H](OC(C)=O)C(=O)[C@H]2[C@@]1(C)CC[C@H]1C(=O)O[C@H](c3ccoc3)C[C@]21C ?
ALDH1A1 inh: 3%; HPGD inh: -6%

Results for C[C@@H](N)Cn1ccc2cc(F)c(Cl)cc21 ?
ALDH1A1 inh: 2%; IMPase inh: 7; HPGD inh: 6%

How did Cc1nc2cc([N+](=O)[O-])ccc2c(=O)n1-c1ccccc1[N+](=O)[O-] do in these assays?
ALDH1A1 inh: 32µM*

How did O=P(O)(O)CCP(=O)(O)O do in these assays?
ALDH1A1 inh: 1%[13.5 µM]; HPGD inh: -6%

What do the screens show for `CCn1c(O)c(C(=O)CC2NCCc3ccccc32)c(=O)n(CC)c1=S` (stereo not given)?
ALDH1A1 inh: 1.3µM*; IMPase inh: 5; HPGD inh: -14%

Results for C=C(C)C#N ?
ALDH1A1 inh: -8%; HPGD inh: -4%

What do the screens show for `COc1cccc(CN2CCN(C(=O)COc3ccc4ccccc4c3)CC2)c1`?
ALDH1A1 inh: 25µM*; IMPase inh: 5; HPGD inh: -7%

Results for O=C(O)C(Cl)(Cl)Br ?
ALDH1A1 inh: -12%; HPGD inh: -7%

Results for N#CCCCC[N+]12CN3CN(CN(C3)C1)C2 ?
ALDH1A1 inh: 2%[13.5 µM]; HPGD inh: 1%

How did CC(C)[C@@H]1CN[C@H](C(=O)O)[C@@H]1CC(=O)O do in these assays?
ALDH1A1 inh: 0%; IMPase inh: 2; HPGD inh: -6%

How did CCc1ccccc1NC(=O)CSc1nnc([C@@H](N)Cc2c[nH]c3ccccc23)o1 do in these assays?
ALDH1A1 inh: inconclusive; IMPase inh: 1; HPGD inh: -14%

Results for O=C(c1csc2c1CCCCC2)N1CCC2(CC1)OCCO2 ?
ALDH1A1 inh: 8.9µM*; IMPase inh: 1; HPGD inh: inconclusive

What do the screens show for `O=P(Nc1ccccc1)(Nc1ccccc1)Oc1ccc(Cl)cc1`?
ALDH1A1 inh: -3%; IMPase inh: 5; HPGD inh: 5.6µM*
